# Source: PubChem
# IL-1B inflam inh: blocks inflammasome-driven IL-1 beta release; activity change, % at 57.5 µM; AID 743279; THP-1 LPS/ATP IL-1B secretion, AlphaLISA, 16 h; active compounds read low; 4.7% of 360,000 active; in the data active = activity change below about -50%; inconclusive = mostly about -30% to -49%; note: % is set by controls: 0 for no effect and ±100 for the full control effect
#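 THP-1 cells pretreated 1 hr with compounds (up to 57.5 uM final), then stimulated with LPS (250 ng/mL final) plus ATP (1.25 mM final); secreted IL-1B measured by AlphaLISA after 16 hr, decreased signal indicating inhibition.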
# TGFb SMAD3 inh: TGF-b pathway inhibition; HepG2 CAGA-GFP TGF-b/SMAD3 reporter, GFP fluorescence, 18 h; TGF-beta stimulated, 500 pg/mL final; Potency, µM (series often up to 46.1 µM), inactives show top-dose activity, negative = inhibition, hits mostly inhibitors; 1.2% of 410,000 active; AID 588855; note: potency is the fitted concentration of half-maximal effect; % is set by controls: 0 for no effect and ±100 for the full control effect; nearly all actives have a fitted effect of over 65% in size
#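 Read-out: total well GFP (ex488/em500-530) summed from mean per-cell fluorescence. Cells: HEPG2 CAGA-GFP, 1% FBS DMEM, 18 h at 37 degrees C with 500 pg/mL final TGF-beta. Unstimulated wells served as the full-inhibition control; stimulated DMSO wells = 0%.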
# DT40 TDP1 no CPT: qHTS for Inhibitors of human tyrosyl-DNA phosphodiesterase 1 (TDP1): qHTS in cells in absence of CPT. AID 686978, 2013. 15% of 420,000 active. DT40 Tdp1-/- hTDP1 cells, no CPT, ATP luminescence, 48 h. Potency, µM (titrated, usually from 46.2 µM), for the others: at the highest dose activity change, negative = growth inhibition, most hits filed as inhibitors; note: potency is the fitted concentration of half-maximal effect; % is set by controls: 0 for no effect and ±100 for the full control effect; nearly all actives have a fitted effect of over 55% in size
#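 Chicken DT40 Tdp1-/- cells stably complemented with human TDP1 were seeded at 400 cells/well with DMSO in place of 20 nM camptothecin. After compound pinning, cells grew at least 48 hr at 37 °C; viability read by CellTiter-Glo luminescence.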
# TDP1 cell CPT: growth inhibition of DT40 Tdp1-/-;hTDP1 cells with camptothecin (screen for TDP1 inhibitors); chicken DT40 Tdp1-/-;hTDP1 cells + 20 nM CPT, ATP luminescence, 48 h; Potency, µM (top dose mostly 46.2 µM), without a hit: top-dose activity change, negative = growth inhibition, usual class: inhibitors; 12% of 420,000 active; AID 686979; note: potency is the fitted concentration of half-maximal effect; % is set by controls: 0 for no effect and ±100 for the full control effect; nearly all actives have a fitted effect of over 55% in size
#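 Cell growth measured by CellTiter-Glo luminescence after a minimum 48 h, 37 C compound exposure with 20 nM CPT in Tdp1-knockout DT40 cells stably expressing hTDP1, seeded 400/well; qHTS titration format.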
# HepG2 viability: kills HepG2 cells in TGF-b inhibitor counter-screen | HepG2 CAGA-GFP viability, ATP luminescence, 18 h | Potency, µM (doses to about 46.1 µM), for inactives: top-dose activity change, negative = cytotoxicity, actives largely listed as cytotoxic | 0.76% of 410,000 active; note: potency is the fitted concentration of half-maximal effect
#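 CellTiter-Glo luminescence gave cytotoxicity after 18 hours at 37 degrees C. The cells were HepG2 CAGA-GFP in 1% FBS DMEM, stimulated with 500 pg/mL TGF-beta after compound addition. %Activity was normalised to no-cell wells (complete cell-killing) and DMSO (no toxicity), and curves were fitted and classified.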
# TDP1 block: inhibitors of human tyrosyl-DNA phosphodiesterase TDP1. Q9NUW8. recombinant TDP1, AlphaScreen DNA substrate cleavage. Potency, µM (highest dose often 130 µM), without a hit: at the top dose activity change, negative = inhibition, actives largely listed as inhibitors. 0.28% of 350,000 active. AID 485290; note: potency is the fitted concentration of half-maximal effect; % is set by controls: 0 for no effect and ±100 for the full control effect; nearly all actives have a fitted effect of over 40% in size
# Target sequence (Q9NUW8 whole entry, looked up): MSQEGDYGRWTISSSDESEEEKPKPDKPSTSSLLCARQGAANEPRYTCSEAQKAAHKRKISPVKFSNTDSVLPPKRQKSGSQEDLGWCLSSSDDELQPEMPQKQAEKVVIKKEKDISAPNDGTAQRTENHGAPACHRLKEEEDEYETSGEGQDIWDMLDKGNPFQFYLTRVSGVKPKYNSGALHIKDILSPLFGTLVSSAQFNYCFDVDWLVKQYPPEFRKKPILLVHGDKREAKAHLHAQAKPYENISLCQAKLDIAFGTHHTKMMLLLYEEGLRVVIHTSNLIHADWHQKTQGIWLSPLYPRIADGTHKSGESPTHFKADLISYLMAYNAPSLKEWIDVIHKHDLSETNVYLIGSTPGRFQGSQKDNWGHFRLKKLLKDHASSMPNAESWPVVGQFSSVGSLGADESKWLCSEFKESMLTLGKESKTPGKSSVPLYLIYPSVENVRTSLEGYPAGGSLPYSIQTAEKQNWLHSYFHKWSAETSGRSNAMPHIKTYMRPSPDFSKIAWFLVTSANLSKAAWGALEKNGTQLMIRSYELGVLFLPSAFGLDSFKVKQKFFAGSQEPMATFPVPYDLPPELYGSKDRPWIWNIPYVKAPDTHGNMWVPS
#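 Compounds were preincubated with Tdp1 (1 nM final) for 15 min at room temperature before substrate (15 nM final) started a 5 min reaction; beads (10 ug/ml final) were then added for 10 min before AlphaScreen detection.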
# * marks the source's active call; other numbers are inactive results; i = inactive; ? = inconclusive; nt = no result given; [ ] = remark or other dose. Compounds with a hit are over-represented: about 18% of the library has one in this group of screens. Unless noted, calls come from the whole dose curve; as a rule, active = well fitted curve in the direction sought with a large enough effect; inconclusive = small, poorly fitted or top-dose-only effect, or another doubt; inactive = no such curve, though single readings can be large; an effect the other way counts as inactive or inconclusive.
SMILES,IL-1B inflam inh,TGFb SMAD3 inh,DT40 TDP1 no CPT,TDP1 cell CPT,HepG2 viability,TDP1 block
COC(=O)[C@@]1(C)CCC[C@@]2(C)c3ccc(O)c(C(C)C)c3CCC21 (some centres not stated),nt,nt,10µM*,16µM*,nt,12%
COc1ccc(Cc2cc(NCc3ccccc3)c3ncn(C(C)C)c3c2)cc1,-15,?,21µM*,?,11µM*,8%
Oc1c(C(c2ccccn2)N2CCC(Cc3ccccc3)CC2)cc(Cl)c2cccnc12 (configuration not stated),-106*,16µM*,2.9µM*,4.1µM*,-48%,11%
O=S(=O)(c1ccc(Cl)cc1)N1CCN(c2nc(-c3cccs3)nc3ccccc23)CC1,18,?,?,-3%,2%,3%
COc1cccc(Nc2ncc3nc(C)c(=O)n(C4CC4)c3n2)c1,nt,nt,?,-12%,nt,nt
Clc1ccc(-c2nn3c(-c4ccccc4)nnc3s2)cc1,-8,0%,-6%,?,-25%,-1%
COc1ccc(OC)c(/C=C2\N=C(c3ccccc3)OC2=O)c1,-6,2%,-14%,-12%,7%,nt
CCCn1c2ccccc2c2nnc(SCC(=O)Nc3ncccn3)nc21,1,-6%,?,26µM*,9%,-5%
CN(c1ccc(OCC(=O)Nc2nc(-c3ccccc3)cs2)cc1)S(=O)(=O)c1ccc(F)cc1,19,?,21µM*,18µM*,-33%,-4%
O=C(c1ccc(N2C(=O)c3ccccc3C2=O)cc1)N1CCN(S(=O)(=O)c2ccccc2F)CC1,16,-2%,-28%,-2%,-6%,nt
CCOC(=O)C1CCCN(C(=O)CCS(=O)(=O)c2cc3c(cc2Cl)NC(=O)CO3)C1 (configuration not stated),nt,0%,nt,nt,-19%,6%
O=C1CCC[C@@H]2[C@@H](Cc3ccccc3)[C@H](N3CCN(c4ccccc4)CC3)C[C@@H]3CCN1[C@@H]32,-5,?,?,?,-97%,nt
COc1cc(OC)cc(-c2nnc3n2N=C(c2ccccc2OC)CS3)c1,nt,nt,nt,nt,nt,17%
CCc1cc2c(NCC3CCCO3)nc(C)nc2s1 (configuration not stated),4,1%,?,13µM*,3%,2%
CCCN1C(=O)c2[nH]nc(-c3ccc(F)cc3)c2C1c1ccccn1 (configuration not stated),nt,nt,?,?,-2%,9%
CN(CC(=O)Nc1ccc(Cl)cc1)c1ccc(S(=O)(=O)N2CCCCC2)cc1[N+](=O)[O-],-61*,-16%,?,18µM*,-8%,5%
COc1ccc(S(=O)(=O)N2CCC(Cc3ccccc3)CC2)cc1NC(C)=O,1,-9%,5%,-8%,-11%,4%
CC(CN(C)C)CN1c2ccccc2Sc2ccc(C(F)(F)F)cc21 (configuration not stated),nt,nt,17µM*,?,nt,nt
CCCCn1c(=O)c(CC(C)=O)nc2ccccc21,-5,14%,-13%,22%,0%,6%
O=C(CNC1CCCCC1)N1CCc2ccccc2C1,6,-2%,-17%,2%,-2%,?
CCOC(=O)Cc1csc(NC(=O)CSc2nc(=O)[nH]c3c2CCC3)n1,-90*,-19%,-28%,0%,-16%,nt
C=CCn1c(C)cc(C(=O)COc2ccc(C)nc2[N+](=O)[O-])c1C,12,-22%,21µM*,?,-32%,3%
CCCCCCC(=O)N1C/C=C\C(c2ccc(OC)cc2)N(Cc2ccc(F)cc2)C(=O)C1Cc1ccccc1 (configuration not stated),nt,-18%,nt,nt,-9%,9%
CCCCNC(=O)c1nc(C2CCN(S(=O)(=O)c3ccc(OC(F)(F)F)cc3)CC2)oc1-c1ccccc1,-8,nt,6.5µM*,7.3µM*,nt,nt
Cc1[nH][nH]c(=O)c1C(c1c(C)[nH][nH]c1=O)c1cn(Cc2cccc3ccccc23)c2ccccc12,-4,?,7.3µM*,8.2µM*,-1%,13%
SMILES,IL-1B inflam inh,TGFb SMAD3 inh,DT40 TDP1 no CPT,TDP1 cell CPT,HepG2 viability,TDP1 block
CCN(CC(=O)Nc1c(F)cccc1F)C(=O)CSc1nc(C)cc(C)n1,10,2%,-2%,-11%,-23%,3%
O=C(COc1ccc(F)cc1)OCc1cc(=O)n2nc(-c3cccs3)sc2n1,nt,-26%,?,-24%,-6%,-10%
CCOC(=O)c1ccc(NC(=O)c2c(NCc3cccs3)sc3c2CCCCC3)cc1,nt,7%,8.2µM*,10µM*,-41%,6%
COc1ccc(-n2nc([N+](=O)[O-])c(=NCCc3ccc(OC)c(OC)c3)n2O)cc1,?,-31%,21µM*,15µM*,16µM*,6%
CN(C1CCCCC1)S(=O)(=O)c1cccc2nsnc12,33,-15%,?,?,-16%,12%
CCOc1ccc(C(=O)OCC(=O)N2CCCC2)cc1,0,-13%,-12%,-7%,-9%,nt
S=c1nc[nH]c2c1sc1nc(N3CCOCC3)c3c(c12)CCCC3,-7,0%,23µM*,?,-62%,3%
CC(C)(C(=O)N1CCC1(C)C(=O)NS(=O)(=O)c1ccc(Cl)s1)c1ccccc1 (configuration not stated),31,-20%,-29%,-22%,-18%,nt
Cc1ccc(NC(=O)C2CCCN(c3nnc(-n4c(C)ccc4C)s3)C2)cc1Cl (configuration not stated),nt,nt,21µM*,?,-14%,8%
CCOc1ccc(NC(=S)N(CCOC)C(C)c2cccnc2)cc1 (configuration not stated),7,-21%,-22%,15%,-32%,0%
CCOC(=O)c1cnc(SCC(=O)OCC(=O)NC2CCS(=O)(=O)C2)nc1N (configuration not stated),-4,9%,3%,-3%,-14%,nt
O=C(c1cccs1)N(Cc1ccco1)c1ccc(O)cc1,nt,13%,?,?,1%,4%
CCCCC/C=C\C/C=C\CCCCCCCCCC(=O)NC(C)C(=O)O (configuration not stated),nt,nt,nt,nt,nt,4%
CCOC(=O)c1c(C)[nH]c(C)c1S(=O)(=O)N1CCC(C(=O)NCc2ccc(N(C)C)cc2)CC1,nt,-22%,-19%,-12%,-1%,-3%
N#Cc1ccc(C(=O)N2CCN(C(=O)C3CCCO3)CC2)cc1 (configuration not stated),-4,16%,14%,-5%,5%,0%[56.1 µM]
